Screens (PubChem BioAssay)
The list is not random: actives were taken first. Their share in the collection is about 12%.
G9a block: qHTS Assay for Inhibitors of Histone Lysine Methyltransferase G9a; Potency, µM (series often up to 102 µM), without a hit: at the highest dose activity, negative = inhibition, actives largely listed as inhibitors; Histone-lysine N-methyltransferase EHMT2 (Homo sapiens), Q96KQ7; AID 504332, 2011; 8.8% of 350,000 active; G9a H3K9 monomethylation, AlphaScreen, 2 h; further: potency means the concentration at half of the fitted maximal effect; on the % scale 0 is the no-effect control and ±100 the full control effect; nearly all actives have a fitted effect of over 75% in size
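AlphaScreen read-out: biotin-H3K9 peptide (500 nM) methylation by 20 nM enzyme with 20 uM SAM, 2 h at room temperature after 15 min compound preincubation; anti-monomethyl H3K9 antibody plus donor/acceptor beads, 10 min dark.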
BAZ2B inh: qHTS Assay for Inhibitors of BAZ2B; Potency, µM (top dose mostly 114 µM), inactives show top-dose activity change, negative = inhibition, usual class: inhibitors; Bromodomain adjacent to zinc finger domain protein 2B (Homo sapiens), Q9UIF8; AlphaScreen BAZ2B-H3K14Ac peptide displacement; AID 504333, 2011; 4.4% of 360,000 active; further: potency means the concentration at half of the fitted maximal effect; on the % scale 0 is the no-effect control and ±100 the full control effect; nearly all actives have a fitted effect of over 60% in size
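AlphaScreen displacement: compounds (up to 110uM) incubated 30 min at room temperature with a preformed 50 nM BAZ2B/50 nM biotinylated H3K14Ac peptide complex in PBS pH 7.4 with Tween-20. Donor and acceptor beads at 10 ug/mL final added, 20 min light-protected before reading.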
PLK1 PBD block: qHTS for Inhibitors of PLK1-PDB (polo-like kinase 1 - polo-box domain): Primary Screen | Serine/threonine-protein kinase PLK1 (Homo sapiens), P53350 | Plk1 PBD binding of FITC phosphopeptide, fluorescence polarization | Potency, µM, for the others: max response, negative = inhibition, most hits filed as inhibitors | 2.8% of 360,000 active | AID 720504, 2013; further: potency means the concentration at half of the fitted maximal effect; series mostly up to about 57 µM; on the % scale 0 is the no-effect control and ±100 the full control effect; nearly all actives have a fitted effect of over 65% in size
JMJD2A Tudor: qHTS Assay for Inhibitors of JMJD2A-Tudor Domain. AID 504339, 2011. Potency, µM (doses to about 114 µM), for the others: at the top dose activity change, negative = inhibition, most hits filed as inhibitors. 4.4% of 390,000 active. AlphaScreen JMJD2A-Tudor / H3K4me3 peptide binding; further: potency means the concentration at half of the fitted maximal effect; on the % scale 0 is the no-effect control and ±100 the full control effect; nearly all actives have a fitted effect of over 50% in size
PI5P4Ka inh: qHTS for Inhibitors of phosphatidylinositol 5-phosphate 4-kinase (PI5P4K); PI5P4Kalpha enzyme, ADP-Glo luminescence, 60 min; hits give low values; max response, %; 1.2% of 330,000 active; active means max response of -50% or lower; inconclusive means between -30% and -50%; inactive means -30% or higher; further: value at the top dose of about 77 µM; on the % scale 0 is the no-effect control and ±100 the full control effect
Target sequence (P48426 whole entry, looked up): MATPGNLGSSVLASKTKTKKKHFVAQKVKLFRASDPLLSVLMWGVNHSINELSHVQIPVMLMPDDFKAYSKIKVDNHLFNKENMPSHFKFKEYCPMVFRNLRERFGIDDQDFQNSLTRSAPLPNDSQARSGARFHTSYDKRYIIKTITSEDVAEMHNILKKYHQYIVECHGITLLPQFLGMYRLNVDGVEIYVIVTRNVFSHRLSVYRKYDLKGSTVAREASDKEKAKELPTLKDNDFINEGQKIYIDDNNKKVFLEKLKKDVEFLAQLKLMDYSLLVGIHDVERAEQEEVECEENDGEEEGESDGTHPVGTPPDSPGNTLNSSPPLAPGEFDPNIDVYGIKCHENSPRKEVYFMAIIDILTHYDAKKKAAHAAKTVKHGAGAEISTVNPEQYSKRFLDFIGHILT
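ADP-Glo luminescence end-point read after a 60 min room-temperature kinase reaction of PI5P4Kalpha plus substrate, initiated with ATP at 5 microM final. Buffer: 0.038 M HEPES pH 7.4, EGTA, 0.1% CHAPS, 5% DMSO.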
HP1b binding inh: HTS for Inhibitors of HP1-beta Chromodomain Interactions with Methylated Histone Tails | AlphaScreen HP1-beta / biotin-H3K9me3 peptide binding | Potency, µM (doses to about 114 µM), for inactives: top-dose activity change, negative = inhibition, actives largely listed as inhibitors | 0.56% of 390,000 active; further: potency means the concentration at half of the fitted maximal effect; nearly all actives have a fitted effect of over 70% in size
Target sequence (P83916 whole entry, looked up): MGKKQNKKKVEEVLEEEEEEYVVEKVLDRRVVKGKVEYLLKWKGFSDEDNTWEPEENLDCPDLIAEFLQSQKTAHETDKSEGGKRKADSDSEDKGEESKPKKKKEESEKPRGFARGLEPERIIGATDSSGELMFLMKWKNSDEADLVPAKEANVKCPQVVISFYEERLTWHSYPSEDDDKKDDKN
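Compound inhibition of the preformed complex between 50 nM HP1-beta and 50 nM biotinylated H3K9me3 peptide was read by AlphaScreen. Buffer was PBS pH 7.4 with 0.01% Tween-20. Incubations ran 30 min at room temperature, with 10 ug/mL donor/acceptor beads.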
* hit, by the source's call; ? = inconclusive; · = no result shown; [ ] = dose if it differs, or a comment. Unless noted, the call rests on the fitted dose curve; in most records, active means well fitted curve in the direction sought with a large enough effect; inconclusive means small, poorly fitted or top-dose-only effect, or another doubt; inactive means no such curve, though single readings can be large; an effect the other way counts as inactive or inconclusive.

SMILES	G9a block	BAZ2B inh	PLK1 PBD block	JMJD2A Tudor	PI5P4Ka inh	HP1b binding inh
O=C(O)c1n[nH]c2c1CCCC2	-27.4%[12.7 µM]	56.2µM*	-2.1%	25.1µM*	-8.6	8.9%
Fc1ccc(F)c(C2=NNC(=Nc3ccccc3F)SC2)c1	9.5%[59 µM]	-31.1%	-22.7%	-33.6%	3.1	-7.3%
O=C(NNS(=O)(=O)c1ccccc1)C1CCN(S(=O)(=O)c2ccccc2)CC1	22.4µM*	3.8%	?	-4.3%	-4.2	30.5%
Cc1ccc(NC(=O)/C(=C/c2ccco2)c2ccccc2)c(C)c1	50.1µM*	?	-0.9%	-14.2%	-3.2	-18.2%
COc1ccc(OC)c(NC(=O)c2c(C)oc3ncnc(N4CCOCC4)c23)c1	-42.2%[59 µM]	-14.2%[57.1 µM]	·	-19.1%	·	19.2%
CN(C1CCCCC1)S(=O)(=O)c1ccc(C(=O)Nc2sc3c(c2C(N)=O)CC(C)(C)NC3(C)C)cc1	12.1%	-13.2%[57.1 µM]	33.6µM*	?	-24.4	31.8%
O=C(NCc1ccco1)C1CCCN(S(=O)(=O)c2ccc(-n3cnnn3)cc2)C1 (centres undefined)	56.2µM*	?	-10.2%	-33.1%	-26.0	17.7%
O=C(COc1ccccc1[N+](=O)[O-])Nc1cc(C(=O)O)cc(C(=O)O)c1	-25.1%	1.2%	2.8%	-4.9%	-1.9	23.2%
COC(=O)C(C)Sc1nnc(-c2ccncc2)o1 (centres undefined)	9.9%[12.7 µM]	-1.1%	-0.4%	-3.7%	·	36.3%
CC1CN(S(=O)(=O)c2cccc(C(=O)Nc3ccccc3N3CCCC3)c2)CC(C)O1 (centres undefined)	50.1µM*	-32.7%	-0.1%	?	2.9	-17.7%
O=C(Nc1csc(Cl)c1)c1ccccc1	·	·	6.9%	10.3%	-1.3	47.1%
CCC(C)NC(=O)C1(NC(=O)Nc2ccccc2)CCCCC1 (centres undefined)	6.7%	-3.9%	10.6µM*	17.8µM*	-27.9	?
COc1ccc(/C(=N\Nc2ccccc2C(=O)O)c2ccccc2)cc1	35.5µM*	-33.6%	?	?	-10.4	-2.9%
COCCCNC(=S)NNC(=S)Nc1ccccc1	·	-4.3%	-11.0%	1.58µM*	-21.5	-17.7%
CC(=O)c1ccc2c(c1)C1C=CCC1C(c1ccc(S(=O)(=O)N3CCOCC3)cc1)N2 (centres undefined)	?	?	-10.5%	-32.4%	-64.5*	6.0%
O=C(O)CCn1c(-c2ccccc2)cc2c1CCCC2=O	50.1µM*	-2.0%	-3.4%	-17.9%	?	29.4%
CCN1CCCC(OC(=O)c2cc(-c3ccc(C)cc3)nc3ccccc23)C1 (centres undefined)	?	·	-14.0%	17.8µM*	7.9	12.8%
O=C(CCN1C(=O)/C(=C/c2ccccc2Cl)SC1=S)Nc1ccccc1C(=O)O	25.1%[2.33 µM]	35.5µM*	23.8µM*	?	-28.3	-9.6%
CC1CCN(CCCNC(=O)C2CCC(CNS(=O)(=O)c3ccccc3)CC2)CC1 (centres undefined)	·	1.8%	7.6%	16.7%	-1.8	36.8%
O=C(NC1CCCCC1)N(CCN1CCCC1)Cc1cc2cc3c(cc2[nH]c1=O)OCCO3	39.8µM*	7.7%	-2.4%	-29.1%	7.9	17.4%
CCN(c1ccccc1)S(=O)(=O)c1ccc(NC(=O)c2cc(=O)c3cc(C)cc(C)c3o2)cc1	-1.9%[59 µM]	-11.3%	·	-3.1%	·	17.0%
COc1ccccc1CNS(=O)(=O)c1cc(CN2C(=O)c3cccnc3C2=O)ccc1OC	-4.8%	56.2µM*	3.4%	28.0%	-8.8	43.6%
O=C(CN1CCN(S(=O)(=O)c2ccccc2F)CC1)N1CCc2ccccc2C1	·	·	-5.9%	0.794µM*	-15.1	-26.2%
Cc1cccc(-c2nc(CN3CCCC(C(=O)N4CCN(c5cc(Cl)ccc5C)CC4)C3)c(C)o2)c1 (centres undefined)	14.1µM*	?	·	-33.3%	·	0.7%
Cc1cccc(NC(=S)NNC(=O)c2ccco2)c1	-8.9%[12.7 µM]	-6.1%	-17.3%	-18.3%	·	2.2%
SMILES	G9a block	BAZ2B inh	PLK1 PBD block	JMJD2A Tudor	PI5P4Ka inh	HP1b binding inh
O=C(CC1Oc2ccc(Cl)cc2NC1=O)NC1CCCCCC1 (centres undefined)	79.4µM*	9.6%	-8.2%	-8.5%	1.5	47.6%
ON=C1C2CC=C(c3ccccc3)C1CCC2 (centres undefined)	·	·	-2.8%	-8.3%	25.5	7.7%
O=C(CC1C(=O)N(c2ccccc2)C(=O)N1Cc1ccc2c(c1)OCO2)Nc1ccccc1 (centres undefined)	-5.0%[59 µM]	-14.4%	·	-16.6%	·	29.7%
O=C(CSc1cccc[n+]1[O-])CSc1cccc[n+]1[O-]	·	-23.4%	1.5%	2.1%	-3.3	37.0%
COc1ccccc1N1CCN(C(=O)CCS(=O)(=O)c2cc(Br)cc3c2N(C(=O)C2CC2)CC3)CC1	-18.0%[59 µM]	-0.8%	·	-11.3%	·	21.8%
O=C(Nc1c2c(nn1-c1ccc(Cl)cc1)CS(=O)(=O)C2)c1ccccc1F	4.2%[59 µM]	-1.0%	·	-21.7%	·	19.7%
O=C(NCCc1nc2ccccc2[nH]1)/C(=C/c1ccco1)NC(=O)c1ccc(Br)cc1	70.8µM*	-21.2%	2.5%	-25.7%	11.6	1.5%
C=CCOc1ccc(Cl)cc1-c1noc(-c2csc([C@H]3C[C@H](O)[C@@H](CO)O3)n2)n1	·	·	-2.8%	·	-3.5	·
Cc1ccc2c(c1)NC(=O)C(CC(=O)NCCCN1CCN(c3cc(Cl)ccc3C)CC1)O2 (centres undefined)	44.7µM*	-34.2%	-8.1%	-24.3%	1.1	21.2%
CC[N+](CC)(CC)CCCCOc1ccc2c(c1)C(=O)c1cc(OCCCC[N+](CC)(CC)CC)ccc1-2	?	-33.1%	-3.3%	35.5µM*	1.7	-6.2%
Cc1ccc(N2CCCC2=O)cc1S(=O)(=O)N1CCOCC1	1.7%	-3.8%	1.5%	-12.9%	-2.9	28.3%
Nc1ccc(C2(c3ccc(N)cc3)OC(=O)c3ccccc32)cc1	9.3%	-27.5%	-9.0%	35.5µM*	1.1	-2.3%
Cc1oc2ccc(OS(C)(=O)=O)cc2c1C(=O)OC(C)C	12.4%[59 µM]	4.6%	18.9µM*	?	-25.3	0.4%
COc1cccc(N=c2oc3ccccc3cc2-c2nc3ccccc3[nH]2)c1	-4.0%[12.7 µM]	-32.8%	-14.7%	31.6µM*	2.2	6.9%
CCCC(=O)Nc1c2c(nn1-c1ccc(C)cc1C)CSC2	22.4µM*	-5.2%	-1.2%	-18.5%	·	27.7%
Cc1ccc2c(c1)NC(=O)C(CC(=O)NCCN(C)C)O2 (centres undefined)	44.7µM*	-0.2%	-10.3%	-14.8%	-1.3	49.4%
O=C1CN(C(=O)c2ccc(S(=O)(=O)N3CCCCC3)cc2)C(c2ccc(F)cc2)c2cc(F)ccc2N1 (centres undefined)	-10.1%[59 µM]	-6.8%	·	-23.9%	·	-0.5%
C/C=C/C(=O)N1CC2(CC(c3cccc(NC(=O)CCCCC)c3)=NO2)C[C@H]1C(N)=O (some centres undefined)	-0.2%[12.7 µM]	?	·	·	·	·
CCOc1ccc(-n2c(C)nc(O)c2N=Nc2ccccc2)cc1	1.41µM*	?	-12.4%	?	0.7	-7.1%
